# Measured values published in PubChem BioAssay (EPA / NIEHS).
# Where “and” joins values, the source holds several entries; their conditions need not be identical. Equal entries are not always repeated. Records with an inconclusive call do not appear. Where a structure was tested more than once in an assay, its records may differ in their call. Calls of active or inactive are those of the source. Rule for the calls, unless noted: active = hit-call score of the fitted dose curve at least 0.9, where 1 is the maximum; inactive = score below 0.9.
# What was measured:
# [1] = target: Nuclear respiratory factor 1 (Homo sapiens) (UniProt Q16656); experiment: ATG_NRF1_CIS: Attagene CIS-FACTORIAL HepG2 Assay for human Nuclear Respiratory Factor 1 (NRF1) Orphan Gene (AID 2282987); conditions: HepG2 NRF1 cis-element reporter, Attagene multiplex; actives raise or lower the signal
# How it was run: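 Transcriptional reporter readout, one component of a 52-endpoint multiplexed HepG2 panel. Exposure 24 h; mRNA detected via RT-PCR and fluorescent capillary electrophoresis; fitting in both directions against DMSO.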
# [2] = ATG_NFI_CIS: Attagene CIS-FACTORIAL HepG2 Assay for human Nuclear Factor I (NFI) (AID 2282989); conditions: HepG2 cis-regulatory reporter, NFI response element transcription; actives raise or lower the signal
# How it was run: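 Endogenous TF activity in HepG2 cells transiently transfected with cis-element-driven multiplexed reporter units, read 24 h after dosing. Reporter mRNA quantified by RT-PCR, 6-FAM labelling, HpaI digestion and capillary electrophoresis; bidirectional fit versus DMSO.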
# [3] = target: Myc proto-oncogene protein (Homo sapiens) (UniProt P01106); experiment: ATG_Myc_CIS: Attagene CIS-FACTORIAL HepG2 Assay for human Myelocytomatosis (Myc) Proto-Oncogene Transcription Factor (AID 2282990); conditions: HepG2, Attagene cis-reporter transcription factor activity; actives raise or lower the signal
# How it was run: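 Cells of the HepG2 human liver line bear multiple cis-driven reporter transcription units. Reporter mRNA after 24 h exposure is reverse-transcribed, amplified, labelled and resolved by capillary electrophoresis, with gain- or loss-of-signal fitting relative to DMSO.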
# [4] = ATG_NF_kB_CIS: Attagene CIS-FACTORIAL HepG2 Assay for human Nuclear Factor Kappa B (NF-kB) (AID 2282991); conditions: HepG2 Attagene cis-factorial NF-kB reporter mRNA; actives raise or lower the signal
# How it was run: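 HepG2, transient multi-reporter transfection, cis promoter elements (endogenous TFs). 24 h exposure. Total RNA → RT → PCR → 6-FAM label → HpaI → CE. Gain/loss vs DMSO.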
# [5] = ATG_NRF2_ARE_CIS: Attagene CIS-FACTORIAL HepG2 Assay for human Nuclear Factor Erythroid 2 Related Factor 2 (NFR2) response to Antioxidant Response Elements (ARE) (AID 2282992); conditions: HepG2 Attagene ARE/NRF2 reporter, transcription factor activity; actives raise or lower the signal
# How it was run: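 Endogenous transcription factor activity read out as reporter transcript levels (RT-PCR plus capillary electrophoresis, fluorescence) in transiently transfected HepG2 cells. Measured at 24 h after dosing; gain or loss of signal fitted versus DMSO.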
# [6] = ATG_Oct_MLP_CIS: Attagene CIS-FACTORIAL HepG2 Assay for human Octamer-Binding Transcription Factor (Oct) (AID 2282993); conditions: HepG2 Attagene cis-factorial Oct reporter, mRNA; actives raise or lower the signal
# How it was run: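 HepG2 cells transiently transfected with cis-element-driven reporter transcription units (endogenous TF activity); 24 h compound exposure. Reporter mRNA quantified by RT-PCR, 6-FAM labelling, HpaI digestion and capillary electrophoresis; bidirectional fit versus DMSO baseline.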
# [7] = target: Cellular tumor antigen p53 (Homo sapiens) (UniProt P04637); experiment: ATG_p53_CIS: Attagene CIS-FACTORIAL HepG2 Assay for human p53 Transcription Factor (AID 2282994); conditions: HepG2 p53 cis-element reporter, Attagene mRNA; actives raise or lower the signal
# How it was run: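 Endogenous p53 activity read in transiently transfected HepG2 from a cis-element-driven reporter transcript after 24 h exposure. RNA reverse-transcribed, PCR-amplified, fluorescently labelled and sized by capillary electrophoresis; gain or loss fitted against DMSO baseline.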
# [8] = BSK_3C_TissueFactor: BioMAP Diversity Plus: 3C Assay for Tissue Factor Biomarker Activity (AID 2282997); conditions: BioMAP 3C HUVEC, tissue factor biomarker readout; actives raise or lower the signal
# How it was run: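 In this endothelial system, HUVEC are treated for 24 h and Tissue Factor is assessed by ELISA, normalised to DMSO.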
# [9] = BSK_3C_uPAR: BioMAP Diversity Plus: 3C Assay for Urokinase-type plasminogen activator receptor (uPAR) Biomarker Activity (AID 2282998); conditions: BioMAP 3C HUVEC, uPAR biomarker ELISA; actives raise or lower the signal
# How it was run: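 Primary human umbilical vein endothelial cells, 3C system; surface uPAR measured by ELISA 24 h after dosing. Cytotoxicity via SRB total protein in parallel cultures; bidirectional fit against DMSO.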
# [10] = BSK_3C_VCAM1: BioMAP Diversity Plus: 3C Assay for Vascular cell adhesion molecule 1 (VCAM1) Biomarker Activity (AID 2282999); conditions: BioMAP 3C HUVEC, VCAM1 ELISA, cytokine-stimulated; actives raise or lower the signal
# How it was run: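 Activity fitted in both directions relative to DMSO, with ELISA measurement of the surface marker on primary HUVEC (3C) at 24 h post-treatment; parallel SRB staining (0.1% SRB, TCA-fixed, 560 nm) flagged overt cytotoxicity.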
# [11] = BSK_4H_Eotaxin3: BioMAP Diversity Plus: 4H Assay for Eotaxin 3 Biomarker Activity (AID 2283000); conditions: primary human endothelial cells (HUVEC); actives raise or lower the signal;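 for outcome: CCL26 protein level quantified by ELISA in parallel with SRB cytotoxicity check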
# How it was run: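 ELISA quantitation of CCL26 (Eotaxin-3) protein from chemically dosed human vascular endothelial cells at 24 h; increases and decreases both scored relative to DMSO-treated baseline.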
# [12] = target: human Peroxisome Proliferator-activated Receptor alpha (PPARa), PPARA (gene 5465) (UniProt Q07869); experiment: ATG_PPARa_TRANS: Attagene TRANS-FACTORIAL HepG2 Assay for human Peroxisome Proliferator-activated Receptor alpha (PPARa) (AID 2283001; active = hit-call score of the fitted dose curve at least 0.9, where 1 is the maximum;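 for AC50: potency for gain of reporter signal over DMSO so agonist or activator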)
# How it was run: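 Transfected HepG2 cells treated with test chemical for 24 h. RNA isolated, reverse-transcribed with oligo(dT), PCR-amplified, FAM-labelled and HpaI-digested. Fragments sized by capillary electrophoresis; gain-of-signal fit relative to DMSO.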
# [13] = target: human Peroxisome Proliferator-activated Receptor delta (PPARd), PPARD (gene 5467) (UniProt Q03181); experiment: ATG_PPARd_TRANS: Attagene TRANS-FACTORIAL HepG2 Assay for human Peroxisome Proliferator-activated Receptor delta (PPARd) (AID 2283002; active = hit-call score of the fitted dose curve at least 0.9, where 1 is the maximum)
# How it was run: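 Cell-based TRANS reporter: HepG2, transient MRTU transfection, 24 h exposure. Readout = reporter mRNA (RT-PCR/CE, 6-FAM). Gain-of-signal fit vs DMSO control.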
# [14] = read-out: Intercellular Adhesion Molecule 1 (ICAM1), ICAM1 (gene 3383); experiment: BSK_3C_ICAM1: BioMAP Diversity Plus: 3C Assay for Intercellular Adhesion Molecule 1 (ICAM1) Biomarker Activity (AID 2283003); conditions: primary human endothelial cells (HUVEC); actives raise or lower the signal
# How it was run: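 Using DMSO as baseline, bidirectional curve fitting was applied to ICAM-1 ELISA signals from HUVEC in the 3C system, measured 24 h after compound addition.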
# [15] = BSK_3C_Proliferation: Cell Proliferation Assessment in the BioMAP Diversity Plus: 3C Assay (AID 2283006); conditions: primary human endothelial cells (HUVEC);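 for AC50: potency may reflect either rise or fall in cell number versus DMSO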
# How it was run: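 Measured here: sulforhodamine B (0.1%) staining of TCA-fixed sub-confluent umbilical vein endothelial cultures 48 h post-dosing, absorbance 560 nm. DMSO served as negative control and baseline; both signal gain and loss were modelled.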
# [16] = target: Peroxisome proliferator-activated receptor gamma (Homo sapiens) (UniProt P37231); experiment: ATG_PPARg_TRANS: Attagene TRANS-FACTORIAL HepG2 Assay for human Peroxisome Proliferator-activated Receptor-gamma (PPARg) (AID 2283007; active = hit-call score of the fitted dose curve at least 0.9, where 1 is the maximum)
# How it was run: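 Multiplexed reporter transcription units in HepG2, 24 h dosing, reporter transcripts quantified by fluorescent RT-PCR and capillary electrophoresis. Increase over DMSO scored.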
# [17] = target: Nuclear receptor subfamily 1 group I member 2 (Homo sapiens) (UniProt O75469); experiment: ATG_PXR_TRANS: Attagene TRANS-FACTORIAL HepG2 Assay for human Pregnane X Receptor (PXR) (AID 2283008; active = hit-call score of the fitted dose curve at least 0.9, where 1 is the maximum)
# How it was run: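 Transactivation by exogenous PXR–GAL4 fusion measured as reporter transcript induction after 24 h compound treatment of transfected human HepG2 cells. Read-out via RT-PCR and capillary electrophoresis of labelled fragments, fitted upward relative to DMSO.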
# [18] = target: human Retinoic Acid Receptor gamma (RARg), RARG (gene 5916) (UniProt P13631); experiment: ATG_RARg_TRANS: Attagene TRANS-FACTORIAL HepG2 Assay for human Retinoic Acid Receptor gamma (RARg) (AID 2283009; active = hit-call score of the fitted dose curve at least 0.9, where 1 is the maximum)
# How it was run: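 Gain-of-signal relative to DMSO is reported from fluorescent capillary electrophoresis of RT-PCR reporter products. These came from HepG2 cells expressing transfected RARg-GAL4 chimeras with UAS reporters, harvested 24 h after dosing.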
# [19] = target: human Retinoic Acid Receptor beta (RARb), RARB (gene 5915) (UniProt P10826); experiment: ATG_RARb_TRANS: Attagene TRANS-FACTORIAL HepG2 Assay for human Retinoic Acid Receptor beta (AID 2283004; active = hit-call score of the fitted dose curve at least 0.9, where 1 is the maximum)
# How it was run: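 Fluorescent capillary-electrophoresis detection of GAL4-UAS reporter mRNA defines the endpoint, with induction over DMSO-treated wells scored as activity. Transiently transfected human hepatoma HepG2 cells expressing exogenous NR–Gal4 proteins are exposed to test chemicals for 24 h.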
# Chain of human Peroxisome Proliferator-activated Receptor alpha (PPARa), PPARA (gene 5465) (Q07869 whole entry, looked up, the tested form may be a part): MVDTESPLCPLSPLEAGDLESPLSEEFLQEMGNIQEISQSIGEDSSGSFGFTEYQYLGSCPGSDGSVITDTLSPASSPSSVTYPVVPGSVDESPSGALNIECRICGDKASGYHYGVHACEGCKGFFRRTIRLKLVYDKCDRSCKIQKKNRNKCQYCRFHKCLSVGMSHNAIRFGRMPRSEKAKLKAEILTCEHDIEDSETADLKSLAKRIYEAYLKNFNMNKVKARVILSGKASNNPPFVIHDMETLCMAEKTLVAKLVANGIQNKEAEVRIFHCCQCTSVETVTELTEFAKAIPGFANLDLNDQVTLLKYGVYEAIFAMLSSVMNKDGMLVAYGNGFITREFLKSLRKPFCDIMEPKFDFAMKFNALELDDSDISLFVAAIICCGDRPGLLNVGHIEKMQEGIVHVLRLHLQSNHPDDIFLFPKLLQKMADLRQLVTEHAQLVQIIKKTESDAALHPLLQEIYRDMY
# Chain of Peroxisome proliferator-activated receptor gamma (Homo sapiens) (P37231 whole entry, looked up): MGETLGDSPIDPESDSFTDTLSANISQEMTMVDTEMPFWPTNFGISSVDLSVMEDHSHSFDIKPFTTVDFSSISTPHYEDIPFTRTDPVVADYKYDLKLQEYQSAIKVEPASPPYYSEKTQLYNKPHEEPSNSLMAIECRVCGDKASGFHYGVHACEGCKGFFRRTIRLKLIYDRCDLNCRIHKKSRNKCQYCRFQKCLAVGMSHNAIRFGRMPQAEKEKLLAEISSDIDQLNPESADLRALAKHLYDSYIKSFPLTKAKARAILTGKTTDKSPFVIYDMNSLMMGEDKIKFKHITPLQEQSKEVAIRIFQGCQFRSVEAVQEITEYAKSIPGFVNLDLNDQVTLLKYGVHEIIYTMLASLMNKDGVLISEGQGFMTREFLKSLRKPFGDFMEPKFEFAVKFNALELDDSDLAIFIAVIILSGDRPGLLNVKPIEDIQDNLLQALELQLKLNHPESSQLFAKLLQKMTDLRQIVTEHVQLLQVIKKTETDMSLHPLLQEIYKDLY
# Chain of Myc proto-oncogene protein (Homo sapiens) (P01106 whole entry, looked up): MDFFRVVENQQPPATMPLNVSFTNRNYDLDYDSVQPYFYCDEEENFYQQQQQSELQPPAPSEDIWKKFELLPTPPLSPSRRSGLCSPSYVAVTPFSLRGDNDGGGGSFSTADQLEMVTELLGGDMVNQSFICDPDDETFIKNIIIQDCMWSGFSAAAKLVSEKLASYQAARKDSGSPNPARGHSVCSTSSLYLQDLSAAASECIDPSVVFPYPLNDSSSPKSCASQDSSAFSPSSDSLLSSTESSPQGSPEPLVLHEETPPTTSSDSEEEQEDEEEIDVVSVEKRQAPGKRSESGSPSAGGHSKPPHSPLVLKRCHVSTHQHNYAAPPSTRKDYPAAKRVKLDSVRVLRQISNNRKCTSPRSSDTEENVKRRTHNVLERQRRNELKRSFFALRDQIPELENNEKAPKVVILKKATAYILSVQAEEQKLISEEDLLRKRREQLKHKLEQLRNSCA
# Chain of Cellular tumor antigen p53 (Homo sapiens) (P04637 whole entry, looked up): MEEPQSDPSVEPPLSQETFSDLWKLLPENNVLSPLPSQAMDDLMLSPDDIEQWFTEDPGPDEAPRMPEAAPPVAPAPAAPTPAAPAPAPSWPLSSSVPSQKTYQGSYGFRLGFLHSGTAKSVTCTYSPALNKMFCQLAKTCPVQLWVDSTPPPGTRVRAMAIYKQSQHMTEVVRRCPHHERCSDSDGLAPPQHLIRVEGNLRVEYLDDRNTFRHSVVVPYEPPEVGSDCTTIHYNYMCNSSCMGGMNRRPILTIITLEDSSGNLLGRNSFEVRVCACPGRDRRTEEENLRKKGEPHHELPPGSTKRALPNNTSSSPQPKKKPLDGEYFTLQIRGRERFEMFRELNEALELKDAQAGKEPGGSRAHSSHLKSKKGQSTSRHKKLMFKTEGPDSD
# Chain of Nuclear respiratory factor 1 (Homo sapiens) (Q16656 whole entry, looked up): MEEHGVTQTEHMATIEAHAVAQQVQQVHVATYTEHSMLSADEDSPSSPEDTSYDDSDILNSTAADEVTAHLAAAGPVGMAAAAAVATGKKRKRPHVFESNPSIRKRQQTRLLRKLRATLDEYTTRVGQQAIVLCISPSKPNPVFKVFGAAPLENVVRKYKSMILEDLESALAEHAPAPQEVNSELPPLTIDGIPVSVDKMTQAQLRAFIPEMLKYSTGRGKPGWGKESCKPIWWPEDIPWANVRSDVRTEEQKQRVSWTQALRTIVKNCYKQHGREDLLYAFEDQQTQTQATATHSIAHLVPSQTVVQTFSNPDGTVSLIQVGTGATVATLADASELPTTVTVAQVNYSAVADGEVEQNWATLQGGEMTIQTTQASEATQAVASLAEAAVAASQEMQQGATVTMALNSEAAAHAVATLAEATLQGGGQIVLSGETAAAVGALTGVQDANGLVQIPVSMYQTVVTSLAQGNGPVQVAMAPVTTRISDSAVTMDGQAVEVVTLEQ
# Chain of Nuclear receptor subfamily 1 group I member 2 (Homo sapiens) (O75469 whole entry, looked up, the tested form may be a part): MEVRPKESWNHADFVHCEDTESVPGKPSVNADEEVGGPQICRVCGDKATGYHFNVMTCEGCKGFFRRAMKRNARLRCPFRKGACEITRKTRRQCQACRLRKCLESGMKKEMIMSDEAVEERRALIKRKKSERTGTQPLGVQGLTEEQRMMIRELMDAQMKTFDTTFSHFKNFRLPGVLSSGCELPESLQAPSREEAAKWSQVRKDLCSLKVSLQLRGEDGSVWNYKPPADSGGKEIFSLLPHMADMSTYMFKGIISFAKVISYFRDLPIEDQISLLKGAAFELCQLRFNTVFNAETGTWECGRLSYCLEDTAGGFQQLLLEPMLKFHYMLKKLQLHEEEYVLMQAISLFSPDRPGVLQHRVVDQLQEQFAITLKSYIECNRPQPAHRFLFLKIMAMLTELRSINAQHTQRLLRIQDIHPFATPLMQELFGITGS
# Chain of human Peroxisome Proliferator-activated Receptor delta (PPARd), PPARD (gene 5467) (Q03181 whole entry, looked up): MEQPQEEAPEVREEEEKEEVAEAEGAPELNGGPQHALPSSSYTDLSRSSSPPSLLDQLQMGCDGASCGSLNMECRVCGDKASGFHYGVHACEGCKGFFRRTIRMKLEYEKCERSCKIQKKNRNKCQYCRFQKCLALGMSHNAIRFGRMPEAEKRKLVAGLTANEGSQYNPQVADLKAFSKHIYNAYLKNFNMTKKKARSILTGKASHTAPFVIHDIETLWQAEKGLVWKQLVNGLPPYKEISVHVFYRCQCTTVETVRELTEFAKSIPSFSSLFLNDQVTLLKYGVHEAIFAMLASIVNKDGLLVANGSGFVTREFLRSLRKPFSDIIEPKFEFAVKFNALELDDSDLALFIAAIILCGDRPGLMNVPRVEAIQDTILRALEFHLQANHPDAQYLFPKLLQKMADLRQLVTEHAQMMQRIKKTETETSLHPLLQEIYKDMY
# Chain of human Retinoic Acid Receptor gamma (RARg), RARG (gene 5916) (P13631 whole entry, looked up, the tested form may be a part): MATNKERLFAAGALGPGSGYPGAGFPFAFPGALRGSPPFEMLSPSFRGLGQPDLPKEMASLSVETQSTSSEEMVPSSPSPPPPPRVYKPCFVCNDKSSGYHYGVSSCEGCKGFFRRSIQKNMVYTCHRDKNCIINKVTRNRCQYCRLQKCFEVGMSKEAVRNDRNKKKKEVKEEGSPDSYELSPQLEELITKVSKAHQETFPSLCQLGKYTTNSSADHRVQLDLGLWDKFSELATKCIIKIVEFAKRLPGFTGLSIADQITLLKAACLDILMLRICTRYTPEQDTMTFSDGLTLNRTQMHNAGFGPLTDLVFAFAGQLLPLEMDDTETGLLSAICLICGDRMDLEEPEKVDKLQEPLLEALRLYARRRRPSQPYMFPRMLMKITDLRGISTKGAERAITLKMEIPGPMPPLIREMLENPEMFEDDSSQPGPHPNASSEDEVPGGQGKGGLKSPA
# Chain of human Retinoic Acid Receptor beta (RARb), RARB (gene 5915) (P10826 whole entry, looked up, the tested form may be a part): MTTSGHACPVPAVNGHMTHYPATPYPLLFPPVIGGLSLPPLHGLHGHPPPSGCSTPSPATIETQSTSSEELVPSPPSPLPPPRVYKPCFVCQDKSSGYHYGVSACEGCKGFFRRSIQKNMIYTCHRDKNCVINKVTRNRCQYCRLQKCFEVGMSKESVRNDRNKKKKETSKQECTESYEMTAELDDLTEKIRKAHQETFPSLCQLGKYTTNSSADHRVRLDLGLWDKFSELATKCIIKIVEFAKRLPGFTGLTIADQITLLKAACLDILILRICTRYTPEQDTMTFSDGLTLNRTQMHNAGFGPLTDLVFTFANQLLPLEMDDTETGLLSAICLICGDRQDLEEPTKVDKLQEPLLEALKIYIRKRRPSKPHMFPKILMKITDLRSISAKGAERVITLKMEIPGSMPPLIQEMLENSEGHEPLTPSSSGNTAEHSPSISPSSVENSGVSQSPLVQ
smiles,measurement,setting,value
O=S(=O)(O)CCC(F)(F)C(F)(F)C(F)(F)C(F)(F)C(F)(F)C(F)(F)C(F)(F)C(F)(F)F,outcome,[1],inactive
same,outcome,[2],inactive
same,outcome,[3],inactive
same,outcome,[4],inactive
same,AC50,[5],91.8 µM (active)
same,outcome,[6],inactive
same,outcome,[7],inactive
same,outcome,[8],inactive
same,outcome,[9],inactive
same,outcome,[10],inactive
same,outcome,[11],inactive
same,outcome,[12],inactive
same,outcome,[13],inactive
same,outcome,[14],inactive
same,outcome,[15],inactive
same,outcome,[16],inactive
same,outcome,[17],inactive
CCN(CCO)S(=O)(=O)C(F)(F)C(F)(F)C(F)(F)C(F)(F)C(F)(F)C(F)(F)C(F)(F)C(F)(F)F,outcome,[1],inactive
same,outcome,[2],inactive
same,outcome,[3],inactive
same,outcome,[4],inactive
same,AC50,[5],110 µM (active)
same,AC50,[6],15.4 µM (active)
same,outcome,[7],inactive
same,AC50,[8],55.1 µM (active) and 9.9 µM (active)
same,AC50,[9],8.1 µM (active)
same,outcome,[9],inactive
same,outcome,[10],inactive
same,AC50,[11],20.9 µM (active) and 43.5 µM (active)
same,outcome,[12],inactive
same,outcome,[13],inactive
same,AC50,[14],50.8 µM (active) and 9.21 µM (active)
same,AC50,[15],8.37 µM (active) and 10.7 µM (active)
same,outcome,[16],inactive
same,outcome,[17],inactive
same,outcome,[18],inactive
O=C(O)C(F)(F)C(F)(F)C(F)(F)OC(F)(F)F,outcome,[1],inactive
same,outcome,[2],inactive
same,outcome,[3],inactive
same,outcome,[4],inactive
same,outcome,[5],inactive
same,outcome,[6],inactive
same,outcome,[7],inactive
same,outcome,[8],inactive
same,outcome,[9],inactive
same,outcome,[10],inactive
same,outcome,[11],inactive
same,AC50,[12],61.4 µM (active)
same,outcome,[14],inactive
same,outcome,[19],inactive
same,outcome,[15],inactive
same,outcome,[16],inactive
same,outcome,[17],inactive
C=CCOC(=O)CC(C)C,outcome,[1],inactive
same,outcome,[2],inactive
same,outcome,[3],inactive
same,outcome,[4],inactive
same,outcome,[5],inactive
same,outcome,[6],inactive
same,outcome,[7],inactive
